Data published in PubChem BioAssay (EPA / NIEHS).
Records with an inconclusive call do not appear. Some compounds were tested as several samples or in several runs, with calls that do not always agree. Active and inactive are the calls of the source. Rule for the calls: active = hit-call score of the fitted dose curve at least 0.9, where 1 is the maximum; inconclusive = response in the unintended direction; inactive = score below 0.9.

The molecules below were run against human Peroxisome Proliferator-activated Receptor delta (PPARd), PPARD (gene 5467) (UniProt Q03181) (assay: ATG_PPARd_TRANS: Attagene TRANS-FACTORIAL HepG2 Assay for human Peroxisome Proliferator-activated Receptor delta (PPARd) (AID 2283002)).
Sequence of human Peroxisome Proliferator-activated Receptor delta (PPARd), PPARD (gene 5467) (Q03181 whole entry, looked up): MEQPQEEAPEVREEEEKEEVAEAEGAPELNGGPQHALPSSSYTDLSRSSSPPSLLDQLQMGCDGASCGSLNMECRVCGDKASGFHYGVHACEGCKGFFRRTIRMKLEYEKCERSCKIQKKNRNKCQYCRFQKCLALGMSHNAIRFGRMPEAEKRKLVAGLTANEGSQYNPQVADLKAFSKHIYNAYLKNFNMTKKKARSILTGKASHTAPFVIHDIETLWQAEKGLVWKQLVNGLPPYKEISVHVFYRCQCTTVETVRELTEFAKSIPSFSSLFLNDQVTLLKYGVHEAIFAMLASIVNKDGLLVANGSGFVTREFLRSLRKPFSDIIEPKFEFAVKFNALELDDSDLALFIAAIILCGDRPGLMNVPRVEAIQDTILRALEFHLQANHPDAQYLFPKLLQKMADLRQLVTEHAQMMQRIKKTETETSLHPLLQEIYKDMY
Protocol: ATG_TRANS is a cell-based, multiplexed-readout assay that uses HepG2, a human liver cell line, with measurements taken at 24 hours after chemical dosing in a 24-well plate.ATG_PPARd_TRANS is one of 30 assay component(s) measured or calculated from the ATG_TRANS assay. It is designed to make measurements of mRNA induction, a form of inducible reporter, as detected with fluorescence intensity signals by Reverse transcription polymerase chain reaction (RT-PCR) and Capillary electrophoresis technology.Data from the assay component ATG_PPARd_TRANS was analyzed into 1 assay endpoint. This assay endpoint, ATG_PPARd_TRANS, was analyzed in the positive analysis fitting direction relative to DMSO as the negative control and baseline of activity. Using a type of inducible reporter, measures of mRNA for gain-of-signal activity can be used to understand the reporter gene at the transcription factor-level as they relate to the gene PPARD. Furthermore, this assay endpoint can be referred to as a primary readout, because this assay has produced multiple assay endpoints where this one serves a reporter gene function. To generalize the intended target to other relatable targets, this assay endpoint is annotated to the nuclear receptor intended target family, where the subfamily is non-steroidal.
Human liver HepG2 cells are transiently transfected with multiple reporter transcription units (MRTUs) in 6-well plates using FuGene 6 reagent (Roche; 3 ml FuGene/1 mg DNA). The MRTU constructs are regulated by a cis-regulating element (promoter). […] A major difference between the CIS and TRANS system is that in CIS activities of endogenous TFs are measured, whereas the TRANS assay evaluates changes in activities of exogenous, chimeric NR-Gal4 proteins. […] At the end of 24 hour incubation, total RNA was isolated using TriZol reagent (Invitrogen). The isolated RNA is then reverse-transcribed using oligo(dT) primer and Mo-MLV reverse transcriptase (Invitrogen) with DNAse I (Ambion) treatment for 30 min. The one-tenth of the produced cDNA was amplified by PCR using Taq DNA polymerase (Invitrogen) and two reporter sequence-specific primers. The PCR products were fluorescently labeled by primer extension with 6-arboxyfluorescein (6-FAM) 5'-labeled reporter sequence-specific primer (2 min at 95 C, 20 s at 68 C and 10 min at 72 C) and these products were digested with 5U of HpaI (New England Biolabs) for 2h at 37 C. The fragments were purified using Qiaquick PCR columns (Qiagen), analyzed on an ABI 3130xL genetic analyzer (Applied Biosystems) with peak positions identified by using a set of X-rhodamine (ROX)-labeled MapMarker1000 molecular weight standards (BioVentures). The raw capillary electrophoresis data was processed using Attagraph software (Attagene).

SMILES | outcome | AC50
CC(C)(C)CC(C)(C)c1ccc(O)c(-n2nc3ccccc3n2)c1 | inactive | 
CCc1ccc(CCOc2ccc(CC3SC(=O)NC3=O)cc2)nc1 (stereo not given) | inactive | 
Cc1oc(-c2ccccc2)nc1CCOc1ccc(C[C@H](Nc2ccccc2C(=O)c2ccccc2)C(=O)O)cc1 | inactive | 
CC1=C(/C=C/C(C)=C/C=C/C(C)=C/C(=O)O)C(C)(C)CCC1 | inactive | 56 µM (active)
Cc1ccc(S(=O)(=O)O)c(C)c1 | inactive | 
OCCC(F)(F)C(F)(F)C(F)(F)C(F)(F)C(F)(F)C(F)(F)C(F)(F)C(F)(F)F | inactive | 
O=C(O)c1ccccc1C(c1ccc(O)cc1)c1ccc(O)cc1 | inactive | 
O=C1OC2(c3ccccc31)c1cc(Br)c(O)c(Br)c1Oc1c2cc(Br)c(O)c1Br | inactive | 
CCCCCCCCCCCCCC[N+](C)(C)C | inactive | 
c1ccc2c(c1)ccc1ccccc12 | inactive | 
C#C[C@]1(O)CC[C@H]2[C@@H]3CCC4=CC(=O)CC[C@@H]4[C@H]3CC[C@@]21C | inactive | 
CC(C)(C)c1cc(C(C)(C)C)c(O)c(C(C)(C)C)c1 | inactive | 
COCC(C)OCC(C)O (stereo not given) | inactive | 
CC[C@H](c1ccc(O)cc1)[C@@H](CC)c1ccc(O)cc1 | inactive | 
NC(=O)N1C(=O)C(C(=O)c2cc(Cl)cs2)c2cc(F)c(Cl)cc21 (stereo not given) | inactive | 
CCCCC[C@H](O)CC(=O)CCc1ccc(O)c(OC)c1 | inactive | 
CCCCC(CC)COC(=O)CCCCC(=O)OCC(CC)CCCC (stereo not given) | inactive | 
Nc1cccc2c(N)cccc12 | inactive | 
CCC(=C(c1ccc(O)cc1)c1ccc(OCCN(C)C)cc1)c1ccccc1 | inactive | 
O=c1c(-c2ccc(O)cc2)coc2cc(O)ccc12 | inactive | 

SMILES | outcome | AC50
OCCC(F)(F)C(F)(F)C(F)(F)C(F)(F)C(F)(F)C(F)(F)F | inactive | 
CC(=O)NC1(c2cccc(F)c2)CCN(CC[C@@]2(c3ccc(Cl)c(Cl)c3)CN(c3ccccc3)C(=O)CO2)CC1 | inactive | 
NCC(F)(F)C(F)(F)C(F)(F)C(F)(F)C(F)(F)C(F)(F)C(F)(F)F | inactive | 
CC(C)CCCCCCOC(=O)CCCCC(=O)OCCCCCCC(C)C | inactive | 
O=C(OCCOCCOC(=O)c1ccccc1)c1ccccc1 | inactive | 
CCc1nn(C2CCCCC2)c2cc(C3(C#N)CCC(C(=O)O)CC3)ccc12 (stereo not given) | inactive | 
CC(C)(C)c1cccc(C(C)(C)C)c1O | inactive | 
CC(=O)CC(C)(C)O | inactive | 
COc1cc(CCC(=O)CC(=O)CCc2ccc(O)c(OC)c2)ccc1O | inactive | 
O=[N+]([O-])c1ccc(O)cc1 | inactive | 
CCCOc1sc(C(=O)N2CCC(c3cc(CN)ccc3F)CC2)c(C)c1Br | inactive | 
Oc1cccc(O)c1 | inactive | 
CCCCCCCCCCCCN1CCCC1=O | inactive | 
CCC(C)(C)C1CCC(O)CC1 (stereo not given) | inactive | 
Oc1cc2ccccc2c2ccccc12 | inactive | 
OC1CCCCC1 | inactive | 
OC1CCC(C2CCCCC2)CC1 (stereo not given) | inactive | 
O=C(O)Cc1cc(I)c(Oc2cc(I)c(O)c(I)c2)c(I)c1 | inactive | 
Cc1cc(CCN2CCN(c3nsc4ccccc34)CC2)cc2c1NC(=O)CC2(C)C | inactive | 
